Assay outcomes as filed in PubChem BioAssay.
DT40 TDP1 CPT: qHTS for Inhibitors of human tyrosyl-DNA phosphodiesterase 1 (TDP1): qHTS in cells in presence of CPT. chicken DT40 Tdp1-/-;hTDP1 cells + 20 nM CPT, ATP luminescence, 48 h. AID 686979, 2013. 420,000 compounds, 12% hits. Potency, µM (series often up to 46.2 µM), for the others: top-dose activity change, negative = growth inhibition, hits mostly inhibitors; note: nearly all actives have a fitted effect of over 55% in size
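Chicken DT40 Tdp1-/- cells complemented with human TDP1, 400 cells/well, exposed to compounds plus 20 nM camptothecin for at least 48 h at 37 C; viability read as ATP content by CellTiter-Glo luminescence.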
TDP1 cell noCPT: qHTS for Inhibitors of human tyrosyl-DNA phosphodiesterase 1 (TDP1): qHTS in cells in absence of CPT | DT40 Tdp1-/- hTDP1 cells, no CPT, ATP luminescence, 48 h | Potency, µM (titrated, usually from 46.2 µM), without a hit: at the highest dose activity change, negative = growth inhibition, usual class: inhibitors | 420,000 compounds, 15% hits; note: nearly all actives have a fitted effect of over 55% in size
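Growth kinetics read by CellTiter-Glo luminescence after ≥48 hr at 37 °C. Cells: DT40 Tdp1-/- stably carrying human TDP1, 400 per well, compound exposure in the absence of CPT (DMSO vehicle).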
PLK1 PBD inh: qHTS for Inhibitors of PLK1-PDB (polo-like kinase 1 - polo-box domain): Primary Screen | Potency, µM, inactives show max response, negative = inhibition, usual class: inhibitors | Plk1 PBD binding of FITC phosphopeptide, fluorescence polarization | AID 720504, 2013 | 360,000 compounds, 2.8% hits; note: series mostly up to about 57 µM; nearly all actives have a fitted effect of over 65% in size
KAT2A inh: qHTS Assay for Inhibitors of GCN5L2 | Potency, µM (top dose mostly 58.9 µM), for the others: top-dose activity change, negative = inhibition, actives largely listed as inhibitors | GCN5L2 HAT assay, ThioGlo1 CoA-SH fluorescence | Histone acetyltransferase KAT2A (Homo sapiens), Q92830 | 390,000 compounds, 0.21% hits
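Free CoA generated was detected with ThioGlo1 (50uM) fluorescence at Ex340nm/Em540nm, read immediately and after 20 min at room temperature. Enzyme, 20 nM in HEPES pH 7.5 buffer, saw compounds 15 min before adding 75uM H3(1-25) peptide and 70uM acetyl-CoA.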
TDP1 block: qHTS Assay for Inhibitors of Tyrosyl-DNA Phosphodiesterase (TDP1); 350,000 compounds, 0.28% hits; AID 485290, 2010; recombinant TDP1, AlphaScreen DNA substrate cleavage; Potency, µM (highest dose often 130 µM), without a hit: at the highest dose activity change, negative = inhibition, usual class: inhibitors; note: nearly all actives have a fitted effect of over 40% in size
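Steps: enzyme plus compound, 15 min RT; add biotin/phosphotyrosine-FITC oligonucleotide (15 nM final), react 5 min; add donor/acceptor beads (10 ug/ml final), 10 min; read AlphaScreen. Tdp1 at 1 nM final.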
VDR inh: Inhibitors of the vitamin D receptor (VDR): qHTS; Potency, µM, without a hit: max response, negative = inhibition, actives largely listed as inhibitors; Vitamin D3 receptor (Homo sapiens), P11473; VDR-SRC2-3 peptide fluorescence polarization, 2 h; 400,000 compounds, 0.93% hits
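Two reagent solutions held at 4 deg C in the dark were dispensed, compounds pinned at 23 nl, and the mixture incubated 2 h at room temperature. Read-out: fluorescence polarization of VDR–SRC2-3 peptide binding.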
Active calls of the source: *; ? = inconclusive; · = no result shown; [ ] = another dose, or the depositor's remark. Sampled rows, rich in hits. Any-hit rate of the full collection: about 18%. Calls come from the whole dose curve; as a rule, active = well fitted curve in the direction sought with a large enough effect; inconclusive = small, poorly fitted or top-dose-only effect, or another doubt; inactive = no such curve, though single readings can be large; an effect the other way counts as inactive or inconclusive. % is set by controls: 0 for no effect and ±100 for the full control effect; potency is the fitted concentration of half-maximal effect.

SMILES	DT40 TDP1 CPT	TDP1 cell noCPT	PLK1 PBD inh	KAT2A inh	TDP1 block	VDR inh
COc1cccc(CN2CCCN(Cc3ccc(F)cc3)S2(=O)=O)c1	?	?	·	-10%	-3%	5%
COc1cccc(OC2(C)CCN(Cc3ccc(-c4ccccn4)cc3)C2)c1 (stereo not given)	21µM*	?	4%	·	·	·
Cc1ccc(C)c(OCCSc2nc3ccccc3n2CC(=O)N2CCOCC2)c1	-22%	?	·	-1%	9%	10%
O=C(CSc1nc2ccccc2o1)Nc1nc2c(s1)CCCC2	?	15µM*	8%	·	·	18%
CC(C)Oc1ccc(CNC(=O)C2=Cc3ccccc3OC2)cc1	21µM*	?	·	-4%	5%	9%
O=C(O)CN1C(=O)/C(=C\c2ccccc2OCc2ccc(F)cc2)SC1=S	1%	9%	27µM*	-10%	·	?
COc1ccccc1-c1oc2ccccc2c1-c1ccc2c(c1)OCO2	?	?	6%	-12%	-6%	3%
Cc1cc(NC(=O)c2cc(-c3ccncc3)nc3c(C)cccc23)no1	4.1µM*	2.9µM*	-4%	-6%	-9%	8%
O=C(c1ccc(CS(=O)c2ccc(F)cc2)o1)N1CCN(C2CCCCC2)CC1 (stereo not given)	-3%	0%	6%	-1%	1%	6%
COc1ccccc1C(=O)N1c2ccccc2Sc2ccccc21	5.8µM*	5.8µM*	3%	-2%	3%	5%
O=S(=O)(N(Cc1ccccc1)[C@@H](CO)Cc1ccccc1)N(Cc1ccccc1)[C@@H](CO)Cc1ccccc1	?	5.6µM*	-6%	1%	1%	-14%
CCC(C)(C)C1CCc2[nH]nc(C(=O)NCCCNC(=O)OC(C)(C)C)c2C1 (stereo not given)	?	18µM*	-14%	-20%	-3%	-14%
O=C(Cn1c(=O)n(Cc2ccco2)c(=O)c2c3c(sc21)CCCCC3)Nc1ccccc1	-7%	?	-27%	-22%	·	-3%
O=C(O)CCCn1cc(NC(=O)c2cc(F)c(F)cc2Cl)cn1	?	23µM*	8.4µM*	26%	·	?
O=C(COC(=O)C1COc2ccccc2O1)c1ccccc1 (stereo not given)	-6%	4%	1%	·	·	·
Cc1ccn2cc(C(=O)Nc3cccc(C(=O)NC4CC4)c3)nc2c1	?	16µM*	-7%	4%	-14%	-1%
CCN(CC)c1cc2c(c3c1ccn3C)C1CCC2O1 (stereo not given)	-11%	-18%	-15%	·	·	·
OC1CCN(c2c3c(nc4cc(-c5ccc(F)cc5)nn24)CCC3)CC1	16µM*	?	-6%	-10%	6%	-1%
O=C(c1ccncc1)N1CCN(S(=O)(=O)c2ccc(F)cc2)CC1	-1%	27%	6%	2%	4%	-1%
CCOC(=O)c1ccc(N2CCOCC2)c(NS(=O)(=O)c2ccc(F)cc2)c1	-20%	2%	-4%	-28%	3%	-16%
O=C1C=C[C@@H](O)[C@H]2[C@@H]3C(=O)N(Cc4ccc5c(c4)OCO5)C(=O)[C@@H]3CC[C@H]12	·	·	·	·	8%[21 µM]	·
Cc1oc(-c2ccc(Cl)cc2)nc1CN1CCCC(C(=O)NCc2ccco2)C1 (stereo not given)	?	23µM*	-6%	-8%	4%	9%
Cc1cc(C)nc(NC(=O)c2ccc(COc3ccccc3Cl)cc2)c1	18µM*	26µM*	-8%	-14%	5%	-12%
